High-throughput results as filed in PubChem.
GLP-1R agonist: agonists of human GLP-1 receptor; P43220; HEK293 GLP-1R CRE-luciferase, luminescence, 4-6 h; cells express a hypersensitive GLP-1R form; Potency, µM (doses to about 45.6 µM), for inactives: at the top dose activation, hits mostly activators; 380,000 tested, 0.007% active; AID 624172; further: % of control where 0% means no effect
HEK293 tox: cytotoxicity in counter-screen for GLP-1R inverse agonists; HEK293 cAMP-luciferase reporter cells, luminescence, 24 h; Potency, µM (doses to about 38.3 µM), for the others: top-dose activity change, negative = inhibition, actives largely listed as inhibitors; 410,000 tested, 0.13% active; AID 624418;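 further: loss of luciferase light is scored as toxicity; on the % scale 0 is the no-effect control and ±100 the full control effect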
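To flag toxic compounds, the library was rerun on cells for 24 hr at 37 deg C and 5% CO2. Viability-linked luminescence was captured 12 min after adding luciferase detection reagent.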
Gal4-VP16 FLuc: counter-screen for ROR gamma inhibitors: Gal4-VP16 reporter; Drosophila S2 Gal4-VP16 UAS-luciferase, luminescence, 20 h; Potency, µM (series often up to 53.6 µM), for the others: at the highest dose activity, negative = inhibition, hits mostly inhibitors; 310,000 tested, 3.5% active; AID 2546;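 further: Gal4-VP16 expression switched on by copper sulfate through the metallothionein promoter; on the % scale 0 is the no-effect control and ±100 the full control effect; nearly all actives have a fitted effect of over 50% in size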
GLP1R inv ag: GLP-1 receptor (human) inverse agonism; HEK293 GLP-1R CRE-luciferase, luminescence, 24 h; GLP-1R form is constitutively active; Potency, µM (titrated, usually from 38.3 µM), without a hit: top-dose activity change, negative = inhibition, hits mostly inhibitors; 410,000 tested, 1.6% active; AID 624417; further: on the % scale 0 is the no-effect control and ±100 the full control effect; nearly all actives have a fitted effect of over 55% in size
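GLP-1R inverse agonism mode: basal reporter luminescence in engineered HEK293 cells measured after one day of compound exposure at 37 deg C, with a 12 min room-temperature detection step.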
RORg inh: inhibitors of mouse ROR gamma transcriptional activity; P51450; Drosophila S2 Gal4-RORgamma UAS-luciferase reporter, 20 h; Potency, µM (titrated, usually from 53.6 µM), without a hit: at the highest dose activity change, negative = inhibition, actives largely listed as inhibitors; 310,000 tested, 5.4% active; further: on the % scale 0 is the no-effect control and ±100 the full control effect; nearly all actives have a fitted effect of over 60% in size
Target sequence (P51450 whole entry, looked up, the tested form may be a part): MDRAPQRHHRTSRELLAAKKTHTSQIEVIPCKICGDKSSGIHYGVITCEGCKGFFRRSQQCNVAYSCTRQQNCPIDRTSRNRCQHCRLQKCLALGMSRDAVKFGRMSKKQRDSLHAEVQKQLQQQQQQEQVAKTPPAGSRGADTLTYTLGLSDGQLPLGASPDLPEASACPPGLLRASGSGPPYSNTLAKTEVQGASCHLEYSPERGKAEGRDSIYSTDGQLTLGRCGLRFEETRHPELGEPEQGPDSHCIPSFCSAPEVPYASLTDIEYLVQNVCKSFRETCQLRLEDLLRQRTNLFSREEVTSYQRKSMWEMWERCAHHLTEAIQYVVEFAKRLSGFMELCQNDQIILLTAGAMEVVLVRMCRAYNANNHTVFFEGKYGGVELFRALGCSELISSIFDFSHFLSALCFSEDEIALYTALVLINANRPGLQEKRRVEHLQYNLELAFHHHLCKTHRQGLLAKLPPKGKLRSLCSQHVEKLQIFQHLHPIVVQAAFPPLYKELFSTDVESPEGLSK
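ROR gamma transcriptional activity was tracked as Gal4-UAS luciferase output in stably transfected Drosophila Schneider cells, with compound added 1 hr before 700 uM copper sulfate induction and a 20 hr ambient-temperature incubation.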
Numbers without * were called inactive; i = inactive; ? = inconclusive; · = no result shown; ! = a repeat was not active; [ ] = remark or other dose. This is a sample that favours compounds with a hit; in the whole collection about 5.9% have one here. The call rests on the fitted dose curve; in most records, active means well fitted curve in the direction sought with a large enough effect; inconclusive means small, poorly fitted or top-dose-only effect, or another doubt; inactive means no such curve, though single readings can be large; an effect the other way counts as inactive or inconclusive. Potency means the concentration at half of the fitted maximal effect.

SMILES	GLP-1R agonist	HEK293 tox	Gal4-VP16 FLuc	GLP1R inv ag	RORg inh
CCNc1ncc2ncc(=O)n(Cc3ccc(F)cc3)c2n1	·	·	-10%	·	-1%
Cc1nc(CN(C)C(=O)c2cc(COc3ccc4ncccc4c3)on2)cs1	6%	-4%	6.3µM*	5%	?
C/C(=N\NC(=O)c1cccnc1)c1c(O)cc(C)oc1=O	-1%	3%	2%	-9%	-44%
CCSc1nc2ccccc2n1Cc1ccccc1F	6%	7%	-13%	?	1%
Cc1ccc(-c2c(C(=O)N/N=C/c3c[nH]c4ccccc34)nnn2-c2nonc2N)cc1	-4%	-5%	?	3.2µM*	?
Cn1nc(-c2ccccc2F)c2cc(C(=O)NCc3ccccc3Cl)sc21	2%	13%	·	-11%	·
COCCNC(=S)N/N=C(\C)c1ccc(C)c([N+](=O)[O-])c1	-1%	-25%	4µM*	?	3.5µM*
Fc1ccc(-c2cc(-c3nnc4n3CCCCC4)c3ccccc3n2)cc1	-3%	3%	11µM*	0%	?
Cc1ccc(C)c(NC(=O)CSc2ncc3c(n2)-c2ccccc2N(Cc2ccccc2C)S3(=O)=O)c1	·	-4%	·	16%	·
CN1C(=O)/C(=C/c2cn(CC(=O)N3CCCCC3)c3ccccc23)NC1=S	2%	1%	?	28%	11µM*
Cc1ccc(C(=O)COC(=O)C(Cc2c[nH]c3ccccc23)NC(=O)c2ccc(C(C)(C)C)cc2)cc1 (centres undefined)	·	8%	·	?	·
O=C(CNS(=O)(=O)c1ccc(Br)s1)NCC1COc2ccccc2O1 (centres undefined)	-11%	-14%	13µM*	0%	-17%
CN(C)CCCNC(=O)C(=O)NCC(c1ccc2c(c1)OCO2)N1CCOCC1 (centres undefined)	·	2%	·	10%	·
O=C(Cn1ccn(-c2ccc(F)c(F)c2)c(=O)c1=O)Nc1ccccc1F	·	1%	·	-1%	·
COc1ccc(OCCCn2cc(/C=C3/C(=N)N4C=C(C)SC4=NC3=O)c3ccccc32)cc1	-6%	-7%	1.6µM*	0%	0.79µM*
COc1ccc2[nH]c(C)c(CCNS(=O)(=O)c3cc(F)ccc3OC)c2c1	·	-3%	·	-1%	·
O=c1cc(-c2cc(O)c(O)c([C@@H]3O[C@H](CO)[C@@H](O)[C@H](O)[C@H]3O)c2)oc2cc(O[C@@H]3O[C@H](CO)[C@@H](O)[C@H](O)[C@H]3O)cc(O)c12	·	·	-2%	·	-16%
COc1ccc(C(=O)NC(=S)NCc2ccco2)cc1OC	22%	-17%	16%[0.365 µM]	3%	18µM*
COc1cccc(-n2cc(C(=O)Oc3ccc(F)cc3)c3ccccc3c2=O)c1	·	10%	·	-14%	·
CCc1ccccc1NC(=S)N(Cc1cccs1)C1CCCC1	1%	0%	15%[10 µM]	-25%	11µM*
COc1cccc(-c2nnc3n2N=C(c2cc(OC)ccc2OC)CS3)c1	19%	-3%	-29%	0%	?
O=c1cnc2cnc(Nc3ccccc3)nc2n1CCc1ccccc1	·	·	-6%	·	3%
CC1CCC(NC(=O)c2ccc3c(c2)OCO3)CC1 (centres undefined)	0%	-2%	?	4µM*	10µM*
CCc1c(C)sc(NC(=S)N2CC(C)OC(C)C2)c1C(=O)OC (centres undefined)	4%	-12%	-16%	-21%	7.1µM*
Cc1ccc(/C=N/n2c(-c3ccc(Cl)cc3)n[nH]c2=S)o1	12%	?	-30%	6%	6.3µM*
SMILES	GLP-1R agonist	HEK293 tox	Gal4-VP16 FLuc	GLP1R inv ag	RORg inh
COc1ccc(-n2c(-c3cccc(OC)c3)nc(=S)c3c2CCCC3)cc1	-9%	-18%	?	-6%	10µM*
CCOC(=O)c1n[nH]c2ccccc12	2%	0%	3%	0%	23%
CCn1c(C)nc2cc(C(=O)N/N=C/c3cccc(OC)c3O)ccc21	21%	4%	0.71µM*	?	0.32µM*
COc1cc(/C=C2\SC(c3ccc(C)cc3)=NC2=O)ccc1O	0%	1%	10µM*	24%	14µM*
O=C(CCSc1nc2ccccc2o1)Nc1ccccc1	-1%	-40%	-3%	-2%	1%
CCCCn1c(N)c(C(=S)NC(=O)CC(C)(C)C)c(=O)n(C)c1=O	-3%	?	0.71µM*	?	1.3µM*
O=C(Nc1ccccc1)N1CCCN(Cc2ccccc2F)C1	-9%	-5%	-3%	?	-4%
CSc1nc(Nc2ccc(C)cc2C)cc(-c2ccccc2)n1	·	-6%	·	?	·
COC(=O)C1=C(C)C(c2ccc(OC)cc2)NC(=O)N1 (centres undefined)	11%	5%	11%	7%	-19%
O=C(NN=C(Cc1ccccc1)Cc1ccccc1)c1ccc(F)cc1	0%	4%	?	15%	?
